How the values were obtained:
[1] = target: Protein kinase C eta type (Homo sapiens) (UniProt P24723); settings: at 10 µM
[2] = target: Protein kinase C theta type (Homo sapiens) (UniProt Q04759); settings: at 1 µM
[3] = target: Protein kinase C theta type (Homo sapiens) (UniProt Q04759); settings: at 10 µM
[4] = target: T1, Serine/threonine-protein kinase D1 (Homo sapiens) (UniProt Q15139); settings: at 10 µM
T1 sequence (whole entry): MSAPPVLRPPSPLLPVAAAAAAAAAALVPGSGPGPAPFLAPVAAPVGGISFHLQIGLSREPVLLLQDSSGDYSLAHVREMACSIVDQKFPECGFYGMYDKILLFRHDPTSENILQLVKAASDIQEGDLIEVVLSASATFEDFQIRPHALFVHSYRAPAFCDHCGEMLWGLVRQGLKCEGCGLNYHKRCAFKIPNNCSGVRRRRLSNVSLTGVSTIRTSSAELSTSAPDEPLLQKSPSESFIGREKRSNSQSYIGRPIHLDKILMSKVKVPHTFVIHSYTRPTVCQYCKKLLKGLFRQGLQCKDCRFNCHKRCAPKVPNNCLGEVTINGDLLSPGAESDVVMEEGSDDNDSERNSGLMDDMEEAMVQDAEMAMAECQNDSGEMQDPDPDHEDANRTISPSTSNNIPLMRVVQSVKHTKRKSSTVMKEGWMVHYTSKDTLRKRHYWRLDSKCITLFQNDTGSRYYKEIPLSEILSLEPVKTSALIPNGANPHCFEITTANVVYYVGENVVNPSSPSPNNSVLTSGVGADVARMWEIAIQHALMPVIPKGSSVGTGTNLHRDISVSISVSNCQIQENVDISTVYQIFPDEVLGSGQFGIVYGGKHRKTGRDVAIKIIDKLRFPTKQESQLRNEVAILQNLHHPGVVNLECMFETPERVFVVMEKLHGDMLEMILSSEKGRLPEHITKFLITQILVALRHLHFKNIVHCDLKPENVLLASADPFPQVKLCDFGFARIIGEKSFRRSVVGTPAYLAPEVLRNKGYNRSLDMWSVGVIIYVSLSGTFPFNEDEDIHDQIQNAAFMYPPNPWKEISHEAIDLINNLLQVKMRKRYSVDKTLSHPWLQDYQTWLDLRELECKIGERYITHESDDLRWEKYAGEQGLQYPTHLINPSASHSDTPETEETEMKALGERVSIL

[5] = target: T2, Serine/threonine-protein kinase D2 (Homo sapiens) (UniProt Q9BZL6); settings: at 1 µM
T2 sequence (whole entry): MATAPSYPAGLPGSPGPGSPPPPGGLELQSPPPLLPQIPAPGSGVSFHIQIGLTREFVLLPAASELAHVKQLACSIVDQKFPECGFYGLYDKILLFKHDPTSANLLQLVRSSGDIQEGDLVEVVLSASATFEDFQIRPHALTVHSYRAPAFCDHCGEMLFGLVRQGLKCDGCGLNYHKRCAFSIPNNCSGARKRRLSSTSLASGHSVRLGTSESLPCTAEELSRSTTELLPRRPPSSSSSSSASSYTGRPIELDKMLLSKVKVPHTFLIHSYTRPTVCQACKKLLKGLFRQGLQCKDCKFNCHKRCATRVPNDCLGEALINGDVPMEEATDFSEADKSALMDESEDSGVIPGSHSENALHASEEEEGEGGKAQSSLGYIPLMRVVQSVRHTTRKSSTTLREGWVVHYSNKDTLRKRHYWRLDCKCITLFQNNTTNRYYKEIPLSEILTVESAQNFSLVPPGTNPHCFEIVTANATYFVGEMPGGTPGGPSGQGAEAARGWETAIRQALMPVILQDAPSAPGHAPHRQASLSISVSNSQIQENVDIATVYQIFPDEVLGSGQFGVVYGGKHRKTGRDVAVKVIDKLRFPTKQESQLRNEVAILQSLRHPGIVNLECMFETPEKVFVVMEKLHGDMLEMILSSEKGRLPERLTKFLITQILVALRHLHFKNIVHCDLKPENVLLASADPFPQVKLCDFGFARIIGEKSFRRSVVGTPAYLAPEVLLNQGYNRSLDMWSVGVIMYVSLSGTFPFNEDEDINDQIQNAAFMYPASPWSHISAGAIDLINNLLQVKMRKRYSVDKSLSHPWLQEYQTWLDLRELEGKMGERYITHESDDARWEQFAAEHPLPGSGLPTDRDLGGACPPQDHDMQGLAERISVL

[6] = target: T2, Serine/threonine-protein kinase D2 (Homo sapiens); settings: at 10 µM
[7] = target: T3, cGMP-dependent protein kinase 1 (Homo sapiens) (UniProt Q13976); settings: at 1 µM
T3 sequence (whole entry): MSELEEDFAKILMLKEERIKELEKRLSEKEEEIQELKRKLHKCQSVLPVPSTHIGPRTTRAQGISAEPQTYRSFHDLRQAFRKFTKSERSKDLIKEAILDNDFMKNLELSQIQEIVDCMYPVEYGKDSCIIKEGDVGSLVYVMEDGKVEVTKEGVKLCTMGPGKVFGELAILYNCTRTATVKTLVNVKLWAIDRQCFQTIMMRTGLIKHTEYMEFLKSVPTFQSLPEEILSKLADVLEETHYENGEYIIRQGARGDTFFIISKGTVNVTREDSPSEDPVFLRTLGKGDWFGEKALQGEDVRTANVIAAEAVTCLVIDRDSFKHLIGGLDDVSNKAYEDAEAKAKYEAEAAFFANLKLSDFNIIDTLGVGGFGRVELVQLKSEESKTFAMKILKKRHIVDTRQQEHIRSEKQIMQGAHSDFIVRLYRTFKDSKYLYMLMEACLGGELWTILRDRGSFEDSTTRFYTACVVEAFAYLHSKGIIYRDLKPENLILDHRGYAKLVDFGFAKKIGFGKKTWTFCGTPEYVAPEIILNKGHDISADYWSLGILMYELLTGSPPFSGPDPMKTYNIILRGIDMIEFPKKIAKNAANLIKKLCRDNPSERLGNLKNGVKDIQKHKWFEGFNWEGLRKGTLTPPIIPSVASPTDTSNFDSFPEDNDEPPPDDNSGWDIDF

[8] = target: T3, cGMP-dependent protein kinase 1 (Homo sapiens); settings: at 10 µM
[9] = target: T3, cGMP-dependent protein kinase 1 (Homo sapiens); settings: at 1 µM; remark: listed apart in the source
[10] = target: T3, cGMP-dependent protein kinase 1 (Homo sapiens); settings: at 10 µM; remark: listed apart in the source
[11] = target: T4, MAP kinase-activated protein kinase 5 (Homo sapiens) (UniProt Q8IW41); settings: at 1 µM
T4 sequence (whole entry): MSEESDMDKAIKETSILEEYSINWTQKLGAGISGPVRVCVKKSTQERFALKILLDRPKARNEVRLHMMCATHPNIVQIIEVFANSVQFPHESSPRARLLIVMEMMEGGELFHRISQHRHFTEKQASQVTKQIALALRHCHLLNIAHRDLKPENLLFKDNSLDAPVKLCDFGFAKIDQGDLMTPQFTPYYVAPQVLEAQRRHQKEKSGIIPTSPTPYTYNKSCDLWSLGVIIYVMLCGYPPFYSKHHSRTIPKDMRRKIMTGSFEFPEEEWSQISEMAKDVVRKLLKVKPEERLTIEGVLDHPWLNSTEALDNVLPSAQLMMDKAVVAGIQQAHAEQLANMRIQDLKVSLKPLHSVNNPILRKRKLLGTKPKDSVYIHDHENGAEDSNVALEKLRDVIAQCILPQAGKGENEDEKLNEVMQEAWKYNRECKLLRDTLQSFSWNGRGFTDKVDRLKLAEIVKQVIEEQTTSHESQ

[12] = target: T4, MAP kinase-activated protein kinase 5 (Homo sapiens); settings: at 10 µM
[13] = target: Serine/threonine-protein kinase N2 (Homo sapiens) (UniProt Q16513); settings: at 1 µM
Sequence of Serine/threonine-protein kinase N2 (Homo sapiens) (Q16513 whole entry, looked up): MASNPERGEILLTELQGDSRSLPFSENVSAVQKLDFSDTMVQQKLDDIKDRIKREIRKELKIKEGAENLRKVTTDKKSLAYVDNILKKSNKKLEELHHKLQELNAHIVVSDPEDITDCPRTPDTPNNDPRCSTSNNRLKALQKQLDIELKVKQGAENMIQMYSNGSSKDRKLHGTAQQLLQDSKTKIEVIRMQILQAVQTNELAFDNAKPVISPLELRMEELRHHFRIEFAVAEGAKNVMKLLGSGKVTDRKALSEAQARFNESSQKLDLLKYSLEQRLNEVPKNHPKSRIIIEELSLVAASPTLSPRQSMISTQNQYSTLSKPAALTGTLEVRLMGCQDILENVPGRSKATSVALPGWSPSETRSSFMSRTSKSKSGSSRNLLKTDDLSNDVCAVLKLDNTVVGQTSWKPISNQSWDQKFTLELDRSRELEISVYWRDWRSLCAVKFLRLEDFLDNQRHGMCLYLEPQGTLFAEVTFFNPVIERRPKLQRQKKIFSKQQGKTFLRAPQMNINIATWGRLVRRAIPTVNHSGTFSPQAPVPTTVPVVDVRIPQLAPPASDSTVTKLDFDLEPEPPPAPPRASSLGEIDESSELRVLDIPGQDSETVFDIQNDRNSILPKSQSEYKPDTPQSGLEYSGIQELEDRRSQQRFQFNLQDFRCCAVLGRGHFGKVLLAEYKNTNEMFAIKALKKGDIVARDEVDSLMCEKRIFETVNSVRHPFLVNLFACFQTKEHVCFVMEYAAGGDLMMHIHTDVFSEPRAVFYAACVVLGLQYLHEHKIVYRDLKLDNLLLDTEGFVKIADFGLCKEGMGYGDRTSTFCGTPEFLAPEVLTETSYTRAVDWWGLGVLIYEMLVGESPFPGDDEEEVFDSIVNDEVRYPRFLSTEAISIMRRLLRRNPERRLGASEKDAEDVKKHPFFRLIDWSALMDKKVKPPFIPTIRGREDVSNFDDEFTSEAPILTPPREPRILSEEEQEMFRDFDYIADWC

[14] = target: Serine/threonine-protein kinase N2 (Homo sapiens) (UniProt Q16513); settings: at 10 µM
[15] = target: Tyrosine-protein kinase FRK (Homo sapiens) (UniProt P42685); settings: at 1 µM
Sequence of Tyrosine-protein kinase FRK (Homo sapiens) (P42685 whole entry): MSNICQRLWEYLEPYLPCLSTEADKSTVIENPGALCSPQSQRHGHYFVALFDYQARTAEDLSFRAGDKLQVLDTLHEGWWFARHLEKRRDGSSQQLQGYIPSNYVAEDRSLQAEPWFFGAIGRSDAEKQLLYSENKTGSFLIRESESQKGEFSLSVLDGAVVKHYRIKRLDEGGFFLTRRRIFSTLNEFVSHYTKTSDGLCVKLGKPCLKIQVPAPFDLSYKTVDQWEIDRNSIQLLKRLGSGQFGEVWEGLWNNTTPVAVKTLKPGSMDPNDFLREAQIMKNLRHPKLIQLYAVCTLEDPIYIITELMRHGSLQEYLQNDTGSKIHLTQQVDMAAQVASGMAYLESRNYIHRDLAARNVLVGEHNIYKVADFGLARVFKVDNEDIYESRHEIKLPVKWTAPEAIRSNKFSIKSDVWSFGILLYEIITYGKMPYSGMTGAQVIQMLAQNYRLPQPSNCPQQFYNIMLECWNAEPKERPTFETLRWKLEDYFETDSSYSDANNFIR

[16] = target: Tyrosine-protein kinase FRK (Homo sapiens) (UniProt P42685); settings: at 10 µM
[17] = target: T5, Protein kinase C iota type (Homo sapiens) (UniProt P41743); settings: at 1 µM
T5 sequence (whole entry): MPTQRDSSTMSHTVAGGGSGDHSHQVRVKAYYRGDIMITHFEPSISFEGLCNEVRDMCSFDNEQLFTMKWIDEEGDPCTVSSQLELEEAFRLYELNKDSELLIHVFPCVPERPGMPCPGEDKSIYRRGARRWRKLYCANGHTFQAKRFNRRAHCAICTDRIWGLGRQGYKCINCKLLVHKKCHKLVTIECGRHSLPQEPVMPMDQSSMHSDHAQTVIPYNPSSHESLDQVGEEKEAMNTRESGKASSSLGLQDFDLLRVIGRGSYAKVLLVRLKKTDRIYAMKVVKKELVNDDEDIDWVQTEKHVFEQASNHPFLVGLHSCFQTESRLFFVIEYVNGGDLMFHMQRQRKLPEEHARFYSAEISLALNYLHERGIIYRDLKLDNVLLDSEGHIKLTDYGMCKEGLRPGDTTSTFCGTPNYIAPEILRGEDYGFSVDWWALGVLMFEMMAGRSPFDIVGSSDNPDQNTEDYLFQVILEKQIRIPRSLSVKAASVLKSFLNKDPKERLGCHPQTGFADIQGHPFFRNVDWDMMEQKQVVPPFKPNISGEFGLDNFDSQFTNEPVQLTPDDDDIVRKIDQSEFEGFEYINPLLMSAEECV

[18] = target: T5, Protein kinase C iota type (Homo sapiens); settings: at 10 µM
[19] = target: T1, Serine/threonine-protein kinase D1 (Homo sapiens); settings: at 1 µM

Sequence of Protein kinase C theta type (Homo sapiens) (Q04759 whole entry, looked up): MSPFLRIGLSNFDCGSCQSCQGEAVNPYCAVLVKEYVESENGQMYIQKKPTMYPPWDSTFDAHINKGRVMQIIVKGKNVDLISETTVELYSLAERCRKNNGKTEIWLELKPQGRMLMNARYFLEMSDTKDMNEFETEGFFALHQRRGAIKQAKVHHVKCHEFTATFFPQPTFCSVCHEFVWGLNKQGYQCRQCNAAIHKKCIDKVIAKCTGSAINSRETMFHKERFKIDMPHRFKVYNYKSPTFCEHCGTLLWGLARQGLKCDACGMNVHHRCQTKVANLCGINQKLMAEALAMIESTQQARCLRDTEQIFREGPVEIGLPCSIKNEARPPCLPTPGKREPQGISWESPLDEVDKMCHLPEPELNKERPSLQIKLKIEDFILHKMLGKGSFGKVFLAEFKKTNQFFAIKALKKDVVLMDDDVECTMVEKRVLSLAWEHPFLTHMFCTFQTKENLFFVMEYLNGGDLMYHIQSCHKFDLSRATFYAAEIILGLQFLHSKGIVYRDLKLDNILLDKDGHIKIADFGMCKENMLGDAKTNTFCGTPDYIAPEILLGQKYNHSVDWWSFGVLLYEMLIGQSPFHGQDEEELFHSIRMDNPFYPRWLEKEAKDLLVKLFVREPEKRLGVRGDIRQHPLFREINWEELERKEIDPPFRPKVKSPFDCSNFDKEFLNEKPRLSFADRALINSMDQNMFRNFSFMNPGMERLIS
Sequence of Protein kinase C eta type (Homo sapiens) (P24723 whole entry): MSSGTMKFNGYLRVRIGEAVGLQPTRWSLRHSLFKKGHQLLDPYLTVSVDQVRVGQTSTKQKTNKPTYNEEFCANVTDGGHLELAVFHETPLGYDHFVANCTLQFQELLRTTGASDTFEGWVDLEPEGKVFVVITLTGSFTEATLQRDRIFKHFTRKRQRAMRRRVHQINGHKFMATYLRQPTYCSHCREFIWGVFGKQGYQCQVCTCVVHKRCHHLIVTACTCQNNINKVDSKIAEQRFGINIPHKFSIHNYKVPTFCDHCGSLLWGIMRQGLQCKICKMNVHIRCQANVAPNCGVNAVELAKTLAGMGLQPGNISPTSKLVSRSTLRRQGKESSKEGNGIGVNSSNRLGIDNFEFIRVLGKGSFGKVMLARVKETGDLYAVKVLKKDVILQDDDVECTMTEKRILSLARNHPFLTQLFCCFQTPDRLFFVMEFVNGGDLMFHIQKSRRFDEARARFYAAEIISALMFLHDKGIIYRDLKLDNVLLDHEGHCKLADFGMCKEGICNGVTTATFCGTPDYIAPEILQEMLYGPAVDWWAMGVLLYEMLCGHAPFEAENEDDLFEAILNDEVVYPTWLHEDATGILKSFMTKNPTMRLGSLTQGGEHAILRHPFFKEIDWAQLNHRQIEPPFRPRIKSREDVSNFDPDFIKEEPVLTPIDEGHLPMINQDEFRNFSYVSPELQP

With `O=C(NC(NC(=S)Nc1ccc(F)c([N+](=O)[O-])c1)C(Cl)(Cl)Cl)C(c1ccccc1)c1ccccc1` (stereo unspecified) the residual activity [1] was 90%, the residual activity [2] was 97% and the residual activity [3] was 104%. It also gave a residual activity [4] of 88%, a residual activity [5] of 100% and a residual activity [6] of 100%. It also gave a residual activity [7] of 96%, a residual activity [8] of 92% and a residual activity [9] of 97%. For the same molecule, the residual activity [10] was 73%, the residual activity [11] was 87% and the residual activity [12] was 49%. The residual activity [13] was 94%, the residual activity [14] was 102% and the residual activity [15] was 71%. The residual activity [16] was 47%.
`Nc1nc(Nc2ccc(S(N)(=O)=O)cc2)nn1C(=O)c1c(F)cccc1F` gave a residual activity [1] of 64%, a residual activity [2] of 30% and a residual activity [3] of 20%. The residual activity [17] was 109% (inactive), the residual activity [18] was 100% and the residual activity [19] was 75%. For the same molecule, the residual activity [4] was 19%, the residual activity [5] was 113% and the residual activity [6] was 78%. The residual activity [11] was 101%, the residual activity [12] was 70% and the residual activity [13] was 81%. It also gave a residual activity [14] of 32% and a residual activity [16] of 38%.
Work on `COc1ccc(COc2ccc(Cc3cnc(N)nc3N)cc2OC)cc1` yielded a residual activity [19] of 81% and a residual activity [4] of 77%.
With `CN(C)S(=O)(=O)c1ccc2c(c1)/C(=C/c1cc3c([nH]1)CCCC3)C(=O)N2` the residual activity [2] was 93%, the residual activity [3] was 72% and the residual activity [17] was 99% (inactive). The residual activity [18] was 114%, the residual activity [19] was 91% and the residual activity [7] was 99%. It also gave a residual activity [9] of 89%, a residual activity [10] of 80% and a residual activity [13] of 95%. The residual activity [14] was 82%, the residual activity [15] was 54% and the residual activity [16] was 48%.
With `CCN1/C(=C/C(C)=O)Sc2ccc(OC)cc21` the residual activity [19] was 59%, the residual activity [4] was 18% and the residual activity [6] was 70%.
In the case of `CCN(CC)CCNC(=O)c1c(C)[nH]c(/C=C2\C(=O)Nc3ccc(Cl)cc32)c1C`, the residual activity [19] is reported as 38%, the residual activity [4] is reported as 4% and the residual activity [5] is reported as 73%. It also gave a residual activity [6] of 16%, a residual activity [11] of 97% and a residual activity [12] of 49%. It also gave a residual activity [13] of 52%, a residual activity [14] of 18% and a residual activity [15] of 31%. It also gave a residual activity [16] of 1%.
`O=C(CCCc1ccc(-c2ccccc2F)cc1)Nc1ccc(O)cc1` was tested, and the residual activity [2] was 100%, the residual activity [3] was 105% and the residual activity [5] was 110%. For the same molecule, the residual activity [6] was 98%, the residual activity [7] was 98% and the residual activity [8] was 100%. For the same molecule, the residual activity [9] was 97%, the residual activity [10] was 72% and the residual activity [12] was 64%. The residual activity [13] was 100%, the residual activity [14] was 79% and the residual activity [15] was 97%. For the same molecule, the residual activity [16] was 112%.
Work on `O=c1c(-c2ccc(F)cc2)c(-c2ccncc2)[nH]n1-c1ccc(Cl)cc1` yielded a residual activity [1] of 72%, a residual activity [3] of 71% and a residual activity [18] of 100%. The residual activity [19] was 99%, the residual activity [4] was 37% and the residual activity [6] was 73%. For the same molecule, the residual activity [12] was 74% and the residual activity [16] was 32%.
With `COc1ccc(-c2cnc3c(-c4ccsc4)cnn3c2)cc1` the residual activity [1] was 76%, the residual activity [17] was 81% (inactive) and the residual activity [18] was 77%. It also gave a residual activity [19] of 84%, a residual activity [4] of 97% and a residual activity [7] of 88%. It also gave a residual activity [8] of 90%, a residual activity [9] of 99% and a residual activity [10] of 99%. For the same molecule, the residual activity [11] was 93%, the residual activity [12] was 84% and the residual activity [13] was 95%. The residual activity [14] was 130%.
